Results taken from ChEMBL document CHEMBL1857833, “Screening and optimization of specific chemical series against human African Trypanosomiasis (HAT)”.
About 390 (8.9%) of roughly 4,400 compounds showed an effect of 50% or more. This excerpt belongs to a sample that is enriched for strong results.

system: Trypanosoma brucei; assay: DNDI: Inhibition of Human African Trypanosomiasis, SBRI 427, in vitro at 2 ug.mL-1; type: functional

Compound	% inhibition [%]
CCN(Cc1ccccc1)Cc1coc(-c2cccc(OC)c2)n1	-7
CCCN(CC1CC1)/C(=N\O)c1ccc(C)nc1Oc1ccc(OC)cc1	30
CCOc1ccccc1CN/C(=N\O)c1ccc(Oc2ccc(Cl)cc2)nc1	1
CC(C)Oc1ccccc1Oc1ncccc1/C(=N/O)NC1CCCCC1	99
CCOc1ccc(Oc2ccc(/C(N)=N/O)cn2)cc1	10
CCN(CCC#N)Cc1coc(-c2cccc3ccccc23)n1	10
COc1ccc(-c2nc(CNc3cc(C(C)(C)C)nn3C)co2)cc1	7
Cc1ccc(/C(=N/O)NCC2CCCO2)c(Oc2cc(Cl)ccc2Cl)n1 (stereo not given)	85
CC1CCCCN1Cc1coc(-c2ccco2)n1 (stereo not given)	1
O/N=C(\NC1CCCC1)c1ccnc(Oc2ccc(Cl)cc2)c1	93
Cc1ccc(/C(=N/O)NC2CCCC2)c(Oc2cc(Cl)ccc2Cl)n1	100
O/N=C(\NCc1ccccc1)c1cccnc1Oc1ccc2c(c1)CCCC2	-4
CC(C)COc1ncccc1/C(=N/O)N1CCC2CCCCC2C1 (stereo not given)	-17
CC(C)COc1ncccc1/C(=N/O)N1C(C)CCCC1C (stereo not given)	6
COc1ccc(Oc2ncccc2/C(=N/O)NC2CCc3ccccc32)cc1 (stereo not given)	97
Cc1ccc(Oc2ccc(/C(=N/O)NC3CCCC3)cn2)c(C)c1	91
O/N=C(\NCC1CCCCC1)c1cccnc1Oc1ccc(Cl)cc1	98
O/N=C(/c1cccnc1Oc1ccc(F)cc1Cl)N1CCCCCC1	11
Cc1ccccc1-c1nc(Cn2ncc3c2CCCC3)co1	-16
Cc1ccc(-c2nc(CN3CC[C@H]4CCCC[C@@H]4C3)co2)cc1	25
Cc1ccc(/C(=N/O)NCc2ccccc2F)c(Oc2cc(Cl)ccc2Cl)n1	81
C=CCN(C)Cc1coc(-c2cccc(OC)c2)n1	27
c1coc(-c2nc(CN3CCCc4ccccc43)co2)c1	18
C#CCNCc1coc(-c2cccc(C)c2)n1	24
CC(C)(C)COc1ncccc1/C(=N/O)N1CCCc2ccccc21	100
Clc1ccc(-c2nc(CN3CCN(Cc4ccccc4)CC3)co2)c(Cl)c1	12
Cc1ccccc1-c1nc(CNC(C)C2CCCCC2)co1 (stereo not given)	23

Compound	% inhibition [%]
CCOc1cccc(-c2nc(CN(C)CC#N)co2)c1	15
CC1CCCCN1CCCNCc1coc(-c2ccc(Cl)cc2Cl)n1 (stereo not given)	99
COC(=O)C1CCN(/C(=N\O)c2ccc(C)nc2Oc2cccc3cnccc23)CC1	21
Cc1cccc(Oc2ncccc2/C(=N/O)N2CC(C)CC(C)C2)c1C (stereo not given)	1
Cc1cccc(CNCc2coc(-c3ccccc3Br)n2)c1	-1
Cc1ccccc1-c1nc(CN(CCC#N)Cc2ccccc2)co1	-5
CCN(Cc1coc(-c2cccc(OC)c2)n1)c1cccc2ccccc12	11
Cc1ccccc1CN/C(=N\O)c1cccnc1Oc1ccc(C(C)C)cc1	99
Cc1ccc(/C(=N/O)N2CCN(C)CC2)c(Oc2cc(Cl)ccc2Cl)n1	5
CCOc1ccccc1-c1nc(CNC(C)C2CCCCC2)co1 (stereo not given)	98
COc1cc(CNCc2coc(-c3cccs3)n2)cc(OC)c1	-7
O/N=C(\NCc1c(F)cccc1F)c1ccnc(Oc2ccc(F)c(Cl)c2)c1	30
CC1CCCCC1NCc1coc(-c2ccccc2Cl)n1 (stereo not given)	-2
CC1CCCN1/C(=N\O)c1ccnc(Oc2ccc(Cl)cc2)c1 (stereo not given)	-11
C#CCNCc1coc(-c2ccc(OC)cc2)n1	-25
COc1ccc(-c2nc(CNCc3c(OC)cccc3OC)co2)cc1	17
CCOc1ccccc1CN/C(=N\O)c1ccc(C)nc1Oc1ccc(SC)c(C)c1	-24
CCC(C)(C)N/C(=N\O)c1ccc(C)nc1Oc1cccc(C)c1	19
CCC(C)(C)N/C(=N\O)c1ccc(Oc2cccc3c2OC(C)(C)C3)nc1	11
CSCCN/C(=N\O)c1ccnc(Oc2ccc(F)c(Cl)c2)c1	5
Cc1ccc(Oc2ncccc2/C(=N/O)NCc2ccccc2)cc1	12
CCOc1ccccc1-c1nc(CN(CCC#N)C2CCCCC2)co1	-4
COc1ccc(CN/C(=N\O)c2cccnc2Oc2ccc(SC)c(C)c2)cc1	4
CC(C)c1cccc(Oc2cc(/C(=N/O)N3CCC4CCCCC4C3)ccn2)c1 (stereo not given)	9
O/N=C(/c1cccnc1OCc1ccccc1F)N1CCN(c2ccc(F)cc2)CC1	-19
Cc1ccc(Oc2cc(/C(=N/O)N3CC(C)CC(C)C3)ccn2)c(C)c1 (stereo not given)	22
CCCC(C)NCc1coc(-c2ccc(F)cc2)n1 (stereo not given)	-16

Compound	% inhibition [%]
Cc1ccccc1-c1nc(CN(C)C2CCN(Cc3ccccc3)C2)co1 (stereo not given)	8
CCOc1ccccc1CN/C(=N\O)c1cccnc1Oc1ccc(Cl)cc1	87
CCCN(CCC)Cc1coc(-c2cccs2)n1	22
O/N=C(/c1ccnc(Oc2ccc(F)c(F)c2)c1)N1CCCCCC1	12
CC(C)(C)CNCc1coc(-c2ccc(Cl)cc2Cl)n1	14
Clc1ccc(-c2nc(CN(Cc3ccccn3)Cc3ccccn3)co2)c(Cl)c1	58
CC1CC(N/C(=N\O)c2cccnc2OCC(C)(C)C)CC(C)(C)C1 (stereo not given)	44
O/N=C(\NC1CCc2ccccc21)c1ccc(Oc2ccc(Cl)cc2)nc1 (stereo not given)	-11
O/N=C(\NC1CCCC1)c1ccc(Oc2c(F)c(F)cc(F)c2F)nc1	99
Cc1ccc(Oc2nc(C)ccc2/C(=N/O)NCC(C)C)c(C)c1	20
Cc1ccc(/C(=N/O)NC2CCc3ccccc32)c(Oc2cccc(F)c2)n1 (stereo not given)	23
O/N=C(\NC1CCCCC1)c1ccc(Oc2ccc3ccccc3c2)nc1	77
O=C(C1CCCO1)N1CCN(Cc2coc(-c3ccc(C(F)(F)F)cc3)n2)CC1 (stereo not given)	4
Cc1ccc(N(C)Cc2coc(-c3ccccc3Cl)n2)cc1	-9
CCCCN(CC)Cc1coc(-c2cccc(OC)c2)n1	-18
COc1cc(-c2nc(Cn3ccnc3C)co2)cc(OC)c1OC	-1
Cc1cc(C)n(/C(=N\O)c2ccc(Oc3ccc4ccccc4c3)nc2)n1	12
Cc1cccc(-c2nc(CN(Cc3ccccn3)Cc3ccccn3)co2)c1	63
COc1cccc(-c2nc(CN3CCN(c4ccccc4OC)CC3)co2)c1	-9
COc1cc2c(cc1OC)C(C(C)C)N(Cc1coc(-c3ccccc3Cl)n1)CC2 (stereo not given)	3
CC1CC(N/C(=N\O)c2cccnc2Oc2ccc(-n3cncn3)cc2)CC(C)(C)C1 (stereo not given)	41
Cc1ccc(Oc2nc(C)ccc2/C(=N/O)NCC2CCCCC2)c(C)c1	62
CSc1ccccc1Oc1ncccc1/C(=N/O)N1CCN(c2ccccc2)CC1	22
O/N=C(/c1ccc(Oc2cc(Cl)ccc2Cl)nc1)N1CCSCC1	-11
Cc1cc(C)cc(Oc2ccc(/C(=N/O)N(C)C3CCCCC3)cn2)c1	-8
CSc1ccc(Oc2nc(C)ccc2/C(=N/O)N2c3ccccc3CCC2C)cc1C (stereo not given)	0
Cc1ccc(/C(=N/O)N2c3ccccc3CCC2C)c(Oc2ccc3oc4ccccc4c3c2)n1 (stereo not given)	-9

Compound	% inhibition [%]
CCOc1ccccc1-c1nc(CN(C)Cc2ccccc2)co1	4
Cc1ccc(/C(=N/O)NCC(C)(C)C)c(Oc2ccc3ccccc3c2)n1	96
Cc1cn(/C(=N\O)c2ccc(C)nc2Oc2cccc(F)c2)cn1	0
CCCCCC(C)NCc1coc(-c2ccc(OC)cc2)n1 (stereo not given)	23
Cc1ccc(/C(=N/O)NC2CC(C)CC(C)(C)C2)c(Oc2cc(Cl)ccc2Cl)n1 (stereo not given)	7
c1ccc2c(-c3nc(CNCCN4CCOCC4)co3)cccc2c1	7
Cc1ccc(/C(=N/O)N2CCC3CCCCC3C2)c(Oc2cccc(F)c2)n1 (stereo not given)	16
CSc1ccc(Oc2cc(/C(=N/O)NC3CCC(C)CC3)ccn2)cc1 (stereo not given)	9
O/N=C(/c1cccnc1Oc1ccc(F)cc1Cl)N1CCCC1	13
CSc1ccc(Oc2nc(C)ccc2/C(=N/O)NC2CCc3ccccc32)cc1C (stereo not given)	21
CC(CNCc1coc(-c2ccccc2Cl)n1)c1ccccc1 (stereo not given)	-5
COc1ccc(-c2nc(CN(C)c3ccc(OC)cc3)co2)cc1	6
CCOc1ccccc1CN/C(=N\O)c1cccnc1Oc1cc(Cl)ccc1Cl	100
CCOc1ccc(-c2nc(CNCc3ccc(OC)cc3OC)co2)cc1	-17
CC(NCc1coc(-c2ccccc2Cl)n1)c1ccccc1 (stereo not given)	9
CCc1ccc(Oc2ncccc2/C(=N/O)N2CC(C)CC(C)C2)cc1 (stereo not given)	15
C=CCN(CC=C)Cc1coc(-c2ccc(OC)cc2)n1	1
C=CCN1CCN(/C(=N\O)c2ccc(C)nc2OCc2cccc(F)c2)CC1	3
CCCN/C(=N\O)c1ccc(Oc2cc(C)cc(C)c2)nc1	20
CCC(C)(C)N/C(=N\O)c1cccnc1Oc1ccc(-n2cncn2)cc1	45
O/N=C(/c1cccnc1Oc1ccc(F)cc1Cl)N1CCCc2ccccc21	100
CSc1ccc(Oc2cc(/C(N)=N/O)ccn2)cc1	21
Cc1ccc(/C(=N/O)NCC2CC2)c(Oc2ccc(F)cc2)n1	33
C=CCN1CCN(/C(=N\O)c2ccc(C)nc2Oc2ccc(C)cc2C)CC1	14
